According to PubChem BioAssay:
Activity calls are given as the source filed them.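 How the source made its calls: active means inhibition at or above 50% at 10 µM; inactive means inhibition below 50%.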

Assay: inhibitors of Sendai virus-induced IRF3 signaling, primary screen, TLR/RLR signaling modifier project, cell-based, Sendai virus stimulus, luciferase, 10K MLSCN set (AID 602276);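 further: firefly luciferase from ISG56 promoter only with Renilla not read in this screen; 0% = Sendai virus plus DMSO and 100% = medium plus DMSO without virus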
Conditions: HEK293 RL24 IRF3 luciferase reporter, at 10 µM, stronger effect = higher value

Structure (SMILES) | inhibition
COc1ccc(Cl)cc1N1CC(c2nc3ccccc3[nH]2)CC1=O (centres undefined) | 16.2% (inactive)
CC1(C)NC(=O)N(CC(O)COc2cccc(F)c2)C1=O (centres undefined) | -5.23% (inactive)
Cc1c(C(=O)OCc2ccccc2)[nH]c2c1C(=O)CC(c1ccco1)C2 (centres undefined) | 45.4% (inactive)
CCOC(=O)c1sc(NC(=O)CSc2nnc(-c3ccc(OC)cc3)n2CCOC)nc1C | 13.8% (inactive)
COc1ccc(Cn2nnnc2C(c2cccnc2)N2CCN(c3ccc(O)cc3)CC2)cc1 (centres undefined) | 15% (inactive)
CCOC(=O)Cn1c(CN(C)Cc2ccccc2)nc2c1c(=O)n(C)c(=O)n2C | 13.2% (inactive)
CNC(=O)CSc1nnc(-c2ccc(S(=O)(=O)N3CCCC3)cc2)n1-c1cccc(C)c1C | 12.2% (inactive)
O=C(COC(=O)CSc1nnc(-c2ccc(Cl)cc2)o1)NCc1ccc2c(c1)OCO2 | 8.92% (inactive)
CC(C)(C)n1ncc2c(=O)n(CC(=O)NCc3ccc(F)cc3)cnc21 | -15.8% (inactive)
CC1CCN(S(=O)(=O)c2cccc(C(=O)Nc3ccccn3)c2)CC1 | 18.4% (inactive)
CCOC(=O)c1cc2c(=O)n3ccccc3nc2n(CC2CCCO2)c1=NC(C)=O (centres undefined) | 9.86% (inactive)
CCOC(=O)c1[nH]c(C)c(C(=O)N2CCN(C(=O)c3ccco3)CC2)c1C | 16.8% (inactive)
CCN(CC)S(=O)(=O)c1ccc(NC(=O)Cn2cnc3ccccc3c2=O)cc1 | 12.3% (inactive)
CCOC(=O)c1c(C)[nH]c(C(=O)COC(=O)c2ccc(F)c(S(=O)(=O)N3CCOCC3)c2)c1C | 5.38% (inactive)
O=C(CN1CCN(c2ncccn2)CC1)Nc1ccccc1-n1cccc1 | 14.7% (inactive)
CCOC(=O)Cn1c(=O)c(-c2ccccc2N)nc2ccccc21 | 12.3% (inactive)
CCCOc1ccc(NC2=CC(=O)CC(C)(C)C2)cc1 | -1.23% (inactive)
CCOC(=O)C1(CC)NC(c2cccc(F)c2)C2C(=O)N(CC)C(=O)C21 (centres undefined) | 12.4% (inactive)
CCC(C)NC(=O)CC1Oc2ccc(C)cc2NC1=O (centres undefined) | 2.24% (inactive)
O=C(NCC(=O)N(c1cnc2ccccc2c1)C(C(=O)NC1CCCC1)c1ccncc1)c1ccco1 (centres undefined) | 15.1% (inactive)
O=C(Nc1cccc2ccccc12)N1CCN(c2ccccc2)CC1 | 8.28% (inactive)
CC(C)(C)Nc1nc(NC(C)(C)C)nc(-n2ccnc2)n1 | 14.6% (inactive)
Nc1nnnn1NCc1cccc(OCc2ccccc2)c1 | 5.03% (inactive)
O=C(COC(=O)C1CC(=O)N(c2ccccc2)C1)c1ccccc1 (centres undefined) | -13.2% (inactive)
